Source: publication PMC7862700, “An all-to-all approach to the identification of sequence-specific readers for epigenetic DNA modifications on cytosine”

Columns and labels:
Assay in all cases: DAPPL (digital affinity profiling via proximity ligation, sequencing); 10 mM Tris-HCl pH 7.5, 50 mM NaCl, 1 mM DTT, 4% glycerol, room temperature, 30 min; GST-TFs on glutathione beads, 16-mer random dsDNA library, 0.1% formaldehyde crosslink after washing; high values mean tight binding
Settings in all cases: protein: recombinant; tags: N-terminal GST; dsDNA, one strand shown
[1] = molecular target: T1, FLI1 (Homo sapiens, UniProt Q01543 1-452)
T1 sequence: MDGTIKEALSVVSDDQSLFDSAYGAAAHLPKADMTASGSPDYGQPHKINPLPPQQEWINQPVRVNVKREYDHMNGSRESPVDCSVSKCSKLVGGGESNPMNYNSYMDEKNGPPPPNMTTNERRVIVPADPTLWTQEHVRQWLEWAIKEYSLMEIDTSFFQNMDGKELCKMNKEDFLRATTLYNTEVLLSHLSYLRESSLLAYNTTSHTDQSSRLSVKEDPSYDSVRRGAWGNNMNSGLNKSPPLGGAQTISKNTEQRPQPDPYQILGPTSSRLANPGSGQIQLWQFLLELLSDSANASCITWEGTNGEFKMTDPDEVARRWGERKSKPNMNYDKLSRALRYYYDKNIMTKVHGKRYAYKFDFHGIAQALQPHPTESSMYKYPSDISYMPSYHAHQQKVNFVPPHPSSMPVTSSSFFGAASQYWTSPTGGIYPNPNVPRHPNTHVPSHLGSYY
Method in brief: (§1)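 Beads coated with glutathione captured GST-fused human transcription factors that had been expressed in yeast, and the factors were then given DNA barcodes and pooled with a tag-only sample. The pools were incubated with 200 nmole of a random double-stranded 16-mer DNA library in Tris/NaCl/DTT/glycerol buffer for 30 min at room temperature, washed, crosslinked with 0.1% formaldehyde and proximity-ligated with BsaI/T4 ligase at 37 °C for 1 h. PCR amplification and Illumina NextSeq500 sequencing came last. Binding signal is each hexamer's read frequency for a factor divided by its frequency for the tag-only sample.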

[2] = molecular target: T2, ELK1 (Homo sapiens, UniProt P19419 1-428)
T2 sequence: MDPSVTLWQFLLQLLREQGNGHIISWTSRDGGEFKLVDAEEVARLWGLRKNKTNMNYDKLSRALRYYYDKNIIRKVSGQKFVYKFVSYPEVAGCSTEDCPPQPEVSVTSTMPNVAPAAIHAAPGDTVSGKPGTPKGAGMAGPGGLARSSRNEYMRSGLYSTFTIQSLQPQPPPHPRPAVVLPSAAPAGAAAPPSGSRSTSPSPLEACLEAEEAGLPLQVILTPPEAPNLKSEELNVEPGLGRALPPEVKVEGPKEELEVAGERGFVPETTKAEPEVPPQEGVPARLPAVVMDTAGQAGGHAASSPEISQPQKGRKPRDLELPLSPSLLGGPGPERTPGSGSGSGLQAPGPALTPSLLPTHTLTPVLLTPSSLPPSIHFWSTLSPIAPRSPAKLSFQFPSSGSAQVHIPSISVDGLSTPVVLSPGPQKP
Method in brief: as §1

[3] = molecular target: T3, GABPA (Homo sapiens, UniProt Q06546 1-454)
T3 sequence: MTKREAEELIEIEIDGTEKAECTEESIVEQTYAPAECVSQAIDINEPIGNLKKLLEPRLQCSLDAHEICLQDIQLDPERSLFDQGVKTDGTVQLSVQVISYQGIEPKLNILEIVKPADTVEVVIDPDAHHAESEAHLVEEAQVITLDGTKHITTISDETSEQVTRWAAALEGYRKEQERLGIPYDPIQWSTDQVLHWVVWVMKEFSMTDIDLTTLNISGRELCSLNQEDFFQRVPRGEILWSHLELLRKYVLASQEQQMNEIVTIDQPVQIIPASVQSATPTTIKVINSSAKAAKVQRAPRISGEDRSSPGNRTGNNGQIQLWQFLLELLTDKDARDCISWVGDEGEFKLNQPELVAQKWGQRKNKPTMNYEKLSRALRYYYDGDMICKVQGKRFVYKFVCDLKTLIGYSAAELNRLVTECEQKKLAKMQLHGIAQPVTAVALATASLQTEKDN
Method in brief: as §1

[4] = molecular target: T4, ERG (Homo sapiens, UniProt P11308 1-479)
T4 sequence: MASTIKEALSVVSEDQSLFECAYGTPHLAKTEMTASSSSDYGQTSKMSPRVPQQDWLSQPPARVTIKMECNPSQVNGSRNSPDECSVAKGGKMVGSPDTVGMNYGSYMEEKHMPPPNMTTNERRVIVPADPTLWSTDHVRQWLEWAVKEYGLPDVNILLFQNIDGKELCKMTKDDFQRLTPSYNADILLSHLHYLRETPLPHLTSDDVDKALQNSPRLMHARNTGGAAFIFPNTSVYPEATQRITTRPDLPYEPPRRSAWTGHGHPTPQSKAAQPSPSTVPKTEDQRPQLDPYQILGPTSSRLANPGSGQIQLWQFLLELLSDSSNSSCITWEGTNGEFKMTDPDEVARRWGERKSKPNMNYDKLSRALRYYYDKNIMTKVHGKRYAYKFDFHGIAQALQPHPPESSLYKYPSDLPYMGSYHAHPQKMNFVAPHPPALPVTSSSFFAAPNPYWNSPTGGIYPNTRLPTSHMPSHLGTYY
Method in brief: as §1

[5] = molecular target: ELF1 (Homo sapiens, UniProt P32519 1-619)
Chain of ELF1 (P32519 whole entry): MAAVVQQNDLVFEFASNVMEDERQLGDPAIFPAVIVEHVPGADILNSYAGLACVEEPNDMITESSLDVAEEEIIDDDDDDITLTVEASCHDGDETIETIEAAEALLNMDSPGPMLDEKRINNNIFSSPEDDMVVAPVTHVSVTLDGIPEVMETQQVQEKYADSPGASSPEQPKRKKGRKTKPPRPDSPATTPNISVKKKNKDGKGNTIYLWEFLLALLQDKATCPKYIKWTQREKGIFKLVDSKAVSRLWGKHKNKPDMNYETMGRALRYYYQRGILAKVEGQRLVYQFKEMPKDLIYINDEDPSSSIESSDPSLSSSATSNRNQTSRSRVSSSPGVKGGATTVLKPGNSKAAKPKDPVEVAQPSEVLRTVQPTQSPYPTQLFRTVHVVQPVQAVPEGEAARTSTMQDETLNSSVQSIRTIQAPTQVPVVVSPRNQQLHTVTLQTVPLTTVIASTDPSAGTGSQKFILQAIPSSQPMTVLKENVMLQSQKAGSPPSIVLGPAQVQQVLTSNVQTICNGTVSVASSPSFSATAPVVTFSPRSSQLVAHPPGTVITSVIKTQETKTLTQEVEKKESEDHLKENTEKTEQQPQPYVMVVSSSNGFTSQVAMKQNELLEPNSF
Method in brief: as §1

[6] = molecular target: T5, EHF (Homo sapiens, UniProt Q9NZC4 1-300)
T5 sequence: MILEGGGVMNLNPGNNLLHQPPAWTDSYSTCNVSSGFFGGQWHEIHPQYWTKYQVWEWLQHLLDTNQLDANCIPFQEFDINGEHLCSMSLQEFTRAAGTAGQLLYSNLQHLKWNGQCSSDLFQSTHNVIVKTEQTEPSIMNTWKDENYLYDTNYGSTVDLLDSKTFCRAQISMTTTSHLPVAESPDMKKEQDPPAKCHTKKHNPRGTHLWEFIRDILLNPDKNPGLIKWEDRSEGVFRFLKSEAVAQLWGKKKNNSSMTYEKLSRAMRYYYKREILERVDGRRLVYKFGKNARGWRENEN
Method in brief: as §1

[7] = molecular target: SPI1 (Homo sapiens, UniProt P17947 1-270)
Method in brief: as §1

[8] = molecular target: SPIB (Homo sapiens, UniProt Q01892 1-262)
Chain of SPIB (Q01892 whole entry): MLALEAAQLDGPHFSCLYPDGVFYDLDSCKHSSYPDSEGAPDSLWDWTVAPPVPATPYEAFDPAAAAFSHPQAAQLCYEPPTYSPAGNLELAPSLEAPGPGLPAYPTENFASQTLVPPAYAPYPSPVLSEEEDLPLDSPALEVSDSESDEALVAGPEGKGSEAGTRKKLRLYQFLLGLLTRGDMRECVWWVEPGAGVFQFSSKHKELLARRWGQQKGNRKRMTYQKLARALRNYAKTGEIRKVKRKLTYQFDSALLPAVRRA
Method in brief: as §1

[9] = molecular target: T6, ELK3 (Homo sapiens, UniProt P41970 1-407)
T6 sequence: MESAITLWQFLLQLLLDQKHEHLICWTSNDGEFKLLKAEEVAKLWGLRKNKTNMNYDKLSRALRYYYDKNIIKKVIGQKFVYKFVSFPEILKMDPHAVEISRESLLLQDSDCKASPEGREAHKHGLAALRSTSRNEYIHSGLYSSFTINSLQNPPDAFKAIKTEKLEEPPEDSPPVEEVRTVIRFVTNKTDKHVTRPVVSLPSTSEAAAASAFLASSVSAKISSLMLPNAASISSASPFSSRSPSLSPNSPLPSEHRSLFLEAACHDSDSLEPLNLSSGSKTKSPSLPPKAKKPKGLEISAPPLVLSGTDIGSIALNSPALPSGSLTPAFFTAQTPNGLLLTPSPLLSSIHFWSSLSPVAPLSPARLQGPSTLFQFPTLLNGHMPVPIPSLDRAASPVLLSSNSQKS
Method in brief: as §1

[10] = molecular target: T7, FEV (Homo sapiens, UniProt Q99581 1-238)
T7 sequence: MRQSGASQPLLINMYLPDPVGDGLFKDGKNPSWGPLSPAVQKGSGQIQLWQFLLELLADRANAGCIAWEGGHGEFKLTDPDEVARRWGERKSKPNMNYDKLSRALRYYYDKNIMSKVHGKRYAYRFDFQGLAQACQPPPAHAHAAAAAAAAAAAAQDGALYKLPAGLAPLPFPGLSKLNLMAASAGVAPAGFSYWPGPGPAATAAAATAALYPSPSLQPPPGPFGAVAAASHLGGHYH
Method in brief: as §1

[11] = molecular target: ETV5 (Homo sapiens, UniProt P41161 1-510)
Chain of ETV5 (P41161 whole entry): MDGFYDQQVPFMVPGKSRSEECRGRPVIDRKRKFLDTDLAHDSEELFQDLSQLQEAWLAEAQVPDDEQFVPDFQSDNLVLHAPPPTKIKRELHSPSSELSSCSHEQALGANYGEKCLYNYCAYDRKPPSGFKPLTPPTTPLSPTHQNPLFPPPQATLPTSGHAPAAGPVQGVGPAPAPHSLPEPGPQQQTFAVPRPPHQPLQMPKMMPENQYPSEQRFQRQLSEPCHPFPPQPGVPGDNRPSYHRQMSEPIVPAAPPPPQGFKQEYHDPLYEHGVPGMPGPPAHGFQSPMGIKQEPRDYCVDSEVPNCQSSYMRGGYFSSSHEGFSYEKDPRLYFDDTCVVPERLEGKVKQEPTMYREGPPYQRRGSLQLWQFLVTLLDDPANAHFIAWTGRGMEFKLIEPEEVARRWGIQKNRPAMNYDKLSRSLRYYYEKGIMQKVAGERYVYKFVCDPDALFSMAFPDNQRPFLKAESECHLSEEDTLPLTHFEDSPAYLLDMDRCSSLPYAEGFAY
Method in brief: as §1

[12] = molecular target: T8, SPIC (Homo sapiens, UniProt Q8N5J4 1-248)
T8 sequence: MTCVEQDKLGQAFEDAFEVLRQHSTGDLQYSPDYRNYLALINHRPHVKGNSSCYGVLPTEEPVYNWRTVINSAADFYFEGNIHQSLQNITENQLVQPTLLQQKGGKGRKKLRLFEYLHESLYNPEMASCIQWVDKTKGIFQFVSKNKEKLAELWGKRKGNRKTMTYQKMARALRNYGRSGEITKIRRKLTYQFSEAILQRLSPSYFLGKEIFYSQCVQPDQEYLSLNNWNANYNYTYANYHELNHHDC
Method in brief: as §1

[13] = molecular target: ELF4 (Homo sapiens, UniProt Q99607 1-663)
Chain of ELF4 (Q99607 whole entry): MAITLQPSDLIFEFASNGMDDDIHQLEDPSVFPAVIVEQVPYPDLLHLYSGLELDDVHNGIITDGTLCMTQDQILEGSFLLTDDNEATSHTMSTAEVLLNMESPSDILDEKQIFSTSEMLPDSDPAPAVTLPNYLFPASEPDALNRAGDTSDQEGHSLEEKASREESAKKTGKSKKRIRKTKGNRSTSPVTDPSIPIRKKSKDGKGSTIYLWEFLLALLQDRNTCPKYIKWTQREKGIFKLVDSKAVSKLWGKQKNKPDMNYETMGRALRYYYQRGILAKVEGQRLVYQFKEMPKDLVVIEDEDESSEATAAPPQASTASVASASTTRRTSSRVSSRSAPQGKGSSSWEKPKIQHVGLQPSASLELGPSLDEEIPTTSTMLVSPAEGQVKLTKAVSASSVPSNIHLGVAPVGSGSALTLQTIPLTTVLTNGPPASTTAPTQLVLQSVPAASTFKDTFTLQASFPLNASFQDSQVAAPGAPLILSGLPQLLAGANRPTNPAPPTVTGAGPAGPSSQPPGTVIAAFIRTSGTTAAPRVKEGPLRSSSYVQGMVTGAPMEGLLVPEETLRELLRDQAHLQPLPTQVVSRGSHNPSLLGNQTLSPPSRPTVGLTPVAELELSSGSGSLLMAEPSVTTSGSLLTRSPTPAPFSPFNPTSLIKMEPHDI
Method in brief: as §1

[14] = molecular target: T9, ELK4 (Homo sapiens, UniProt P28324-2 1-405)
T9 sequence: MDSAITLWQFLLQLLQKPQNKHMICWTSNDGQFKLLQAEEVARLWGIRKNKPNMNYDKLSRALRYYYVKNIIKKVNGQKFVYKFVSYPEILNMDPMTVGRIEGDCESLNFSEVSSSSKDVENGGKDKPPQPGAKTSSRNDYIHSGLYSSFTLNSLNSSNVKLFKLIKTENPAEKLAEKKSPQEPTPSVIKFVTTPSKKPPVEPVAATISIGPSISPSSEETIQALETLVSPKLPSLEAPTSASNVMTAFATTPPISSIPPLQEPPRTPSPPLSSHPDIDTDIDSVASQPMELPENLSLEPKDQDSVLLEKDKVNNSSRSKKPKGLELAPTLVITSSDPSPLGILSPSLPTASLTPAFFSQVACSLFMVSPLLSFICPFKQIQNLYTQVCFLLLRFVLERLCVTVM
Method in brief: as §1

[15] = molecular target: T10, ETV2 (Homo sapiens, UniProt O00321 1-342)
T10 sequence: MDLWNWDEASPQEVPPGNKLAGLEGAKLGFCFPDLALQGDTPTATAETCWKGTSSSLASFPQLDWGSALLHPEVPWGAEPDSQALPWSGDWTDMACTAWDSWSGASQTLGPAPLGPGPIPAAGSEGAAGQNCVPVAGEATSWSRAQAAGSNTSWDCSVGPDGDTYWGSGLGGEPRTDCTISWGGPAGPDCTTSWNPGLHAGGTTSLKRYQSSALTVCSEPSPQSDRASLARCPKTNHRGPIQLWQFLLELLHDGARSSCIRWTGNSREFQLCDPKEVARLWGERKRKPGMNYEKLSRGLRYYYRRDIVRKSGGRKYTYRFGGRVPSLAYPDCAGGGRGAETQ
Method in brief: as §1

[16] = molecular target: T11, ELF3 (Homo sapiens, UniProt P78545 1-371)
T11 sequence: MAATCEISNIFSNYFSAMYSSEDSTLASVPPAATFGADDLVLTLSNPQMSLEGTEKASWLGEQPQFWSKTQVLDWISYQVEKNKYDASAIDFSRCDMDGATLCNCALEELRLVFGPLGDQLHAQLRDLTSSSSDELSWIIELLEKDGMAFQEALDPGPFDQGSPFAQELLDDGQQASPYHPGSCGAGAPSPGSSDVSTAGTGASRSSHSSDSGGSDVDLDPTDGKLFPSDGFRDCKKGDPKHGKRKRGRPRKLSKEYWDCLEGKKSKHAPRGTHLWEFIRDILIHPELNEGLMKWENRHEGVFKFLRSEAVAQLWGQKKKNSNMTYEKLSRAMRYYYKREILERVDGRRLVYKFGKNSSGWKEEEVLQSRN
Method in brief: as §1

[17] = molecular target: ETV1 (Homo sapiens, UniProt P50549 1-477)
Chain of ETV1 (P50549 whole entry): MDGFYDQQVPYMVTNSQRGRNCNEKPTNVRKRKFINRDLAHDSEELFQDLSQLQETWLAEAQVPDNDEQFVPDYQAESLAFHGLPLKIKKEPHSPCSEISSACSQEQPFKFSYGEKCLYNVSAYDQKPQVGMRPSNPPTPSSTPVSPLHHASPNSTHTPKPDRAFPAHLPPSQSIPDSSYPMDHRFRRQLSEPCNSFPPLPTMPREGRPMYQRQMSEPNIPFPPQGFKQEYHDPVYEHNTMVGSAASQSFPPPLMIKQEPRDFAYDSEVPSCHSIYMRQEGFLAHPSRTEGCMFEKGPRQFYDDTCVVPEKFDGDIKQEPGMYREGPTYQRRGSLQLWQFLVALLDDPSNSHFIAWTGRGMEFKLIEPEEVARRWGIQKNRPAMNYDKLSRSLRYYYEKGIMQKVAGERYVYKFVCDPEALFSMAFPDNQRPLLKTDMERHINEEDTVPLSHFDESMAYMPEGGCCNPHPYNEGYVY
Method in brief: as §1

Sequence	binding signal [1]	binding signal [2]	binding signal [3]	binding signal [4]	binding signal [5]	binding signal [6]	binding signal [7]	binding signal [8]	binding signal [9]	binding signal [10]	binding signal [11]	binding signal [12]	binding signal [13]	binding signal [14]	binding signal [15]	binding signal [16]	binding signal [17]
GTACAC	1.18 fold enrichment (6-mer frequency, TF over GST control)	1.31 fold enrichment (6-mer frequency, TF over GST control)	1.18 fold enrichment (6-mer frequency, TF over GST control)	1.29 fold enrichment (6-mer frequency, TF over GST control)	1.17 fold enrichment (6-mer frequency, TF over GST control)	1.14 fold enrichment (6-mer frequency, TF over GST control)	1.18 fold enrichment (6-mer frequency, TF over GST control)	1.18 fold enrichment (6-mer frequency, TF over GST control)	1.23 fold enrichment (6-mer frequency, TF over GST control)	1.2 fold enrichment (6-mer frequency, TF over GST control)	1.27 fold enrichment (6-mer frequency, TF over GST control)	1.33 fold enrichment (6-mer frequency, TF over GST control)	1.29 fold enrichment (6-mer frequency, TF over GST control)	1.23 fold enrichment (6-mer frequency, TF over GST control)	1.17 fold enrichment (6-mer frequency, TF over GST control)	1.26 fold enrichment (6-mer frequency, TF over GST control)	1.2 fold enrichment (6-mer frequency, TF over GST control)
ACATTG	1.24 fold enrichment (6-mer frequency, TF over GST control)	1.11 fold enrichment (6-mer frequency, TF over GST control)	1.17 fold enrichment (6-mer frequency, TF over GST control)	1.07 fold enrichment (6-mer frequency, TF over GST control)	1.13 fold enrichment (6-mer frequency, TF over GST control)	1.17 fold enrichment (6-mer frequency, TF over GST control)	1.04 fold enrichment (6-mer frequency, TF over GST control)	1.16 fold enrichment (6-mer frequency, TF over GST control)	1.11 fold enrichment (6-mer frequency, TF over GST control)	1.12 fold enrichment (6-mer frequency, TF over GST control)	1.09 fold enrichment (6-mer frequency, TF over GST control)	1.18 fold enrichment (6-mer frequency, TF over GST control)	1.12 fold enrichment (6-mer frequency, TF over GST control)	1.19 fold enrichment (6-mer frequency, TF over GST control)	1.09 fold enrichment (6-mer frequency, TF over GST control)	1.25 fold enrichment (6-mer frequency, TF over GST control)	1.19 fold enrichment (6-mer frequency, TF over GST control)
